# In the library only some 1.3% were active in any assay of this set; here they are far more common.
# IDE cell inh = inhibitors of human insulin-degrading enzyme in cells; 0.41% of 320,000 active; AID 434962; P14735; inhibition, % at 5.59 µM; HEK cells, FAbetaB cleavage, fluorescence polarization;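 active = percent inhibition above the average of all tested compounds plus 3 SD, set per screening campaign, cut at about 16% in these data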;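 also: IDE supplied by intact live HEK cells; FP after avidin binding of uncleaved biotin substrate so inhibition keeps polarization high; 0% = DMSO wells and 100% = 60 µM reference IDE inhibitor Ii1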
# PKA-R2B act = activators of human PKA-R2B complex; AID 504700; P22694+P31323; activation, % at 11.4 µM; 0.079% of 340,000 active; PKA-R2B holoenzyme dissociation, Cy5-IP20 fluorescence polarization; R2B truncated from residue 108, S112A mutant; 0% DMSO only, 100% 113 µM cGMP;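 active = activation above a cutoff set at the mean over all compounds plus 3 SD, cut at about 18% in these data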;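 also: higher means more holoenzyme dissociation and a rise in polarization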
# Rin1 Abl inh = human Rin1-Abl interaction inhibition. TR-FRET Rin1/Abl binding, biochemical. inhibition, % at 7.35 µM. 0.4% of 360,000 active. P00519+Q13671; in the data active = inhibition above about 5%, passing the limit was not always enough
# PKA-R1A activ = PKA-R1A complex activation; 0.083% of 340,000 active; PKA-R1A dissociation, Cy5-IP20 fluorescence polarization; scaled: DMSO 0%, 113 µM cGMP 100%; activation, % at 11.4 µM; P00514+P68181;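 active = percent activation above the mean of all tested compounds plus 3 SD, cut at about 19% in these data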;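 also: higher means more PKAc released from R1A so a rise in polarization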
# IDE act = activators of human insulin-degrading enzyme in cells. HEK cells, FAbeta-B cleavage, fluorescence polarization; 0% vehicle, 100% cell-free pure enzyme wells. activation, % at 5.96 µM. 0.073% of 340,000 active;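 active = activation above the mean of all tested compounds plus 3 SD, set per screening campaign, cut at about 17% in these data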
# E coli Lon inh = inhibitors of E. coli Lon protease. purified E. coli Lon protease, fluorescence polarization. inhibition, % at 7.94 µM. 0.42% of 360,000 active; in the data active = inhibition above about 13%, passing the limit was not always enough;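 also: 0% = enzyme with probe and DMSO and 100% = no enzyme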
# R2B FP artifact = FP assay interference, PKA-R2B counter-screen | shares compounds with PKA-R2B act | FP artifact counterscreen, fluorescence polarization | activation, % at 11.4 µM | 6% of 270 active | AID 504796; in the data active = activation above about 20%;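 also: Cy5 labelled IP20 peptide probe with compound but no PKA protein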
# PKA-R2B confirm = confirmation of human PKA-R2B complex activators. fluorescence polarization, activation. shares compounds with PKA-R2B act. AID 504797. 9% of 270 active. activation, % at 11.4 µM; in the data active = activation above about 19%
# The depositor's hits bear a star; / = not tested or not shown.
SMILES,IDE cell inh,PKA-R2B act,Rin1 Abl inh,PKA-R1A activ,IDE act,E coli Lon inh,R2B FP artifact,PKA-R2B confirm
COc1cc(/C=C2\SC(=Nc3ccccc3OC)NC2=O)ccc1O,16,3,-3,-8,-13,-110,/,/
CN(C)S(=O)(=O)c1cccc(-c2cn3ccccc3n2)c1,0,19*,1,4,5,3,5,4
O=C(NC1CCCCC1)c1c(O)nc2sccn2c1=O,1,20*,0,4,-1,1,8,0
Cc1ccc(C(C)C)c(O)c1C(=O)O,/,19*,-3,-4,3,-5,5,2
O=C1NCCN(CC2CCN(CCc3ccccc3)CC2)C1=O,/,9,-3,3,/,0,/,/
C#CCOCCOCCOCCNc1nc(N2CCN(C(=O)CCCCCCCCCCNC(=O)Cn3cc(CCCCCN)nn3)CC2)nc(N2CCN(C(=O)CCCCCCCCCCNC(=O)[C@H](CO)n3cc(CCCCCN)nn3)CC2)n1,4,4,5,6,9,0,/,/
OCCCNc1ncnc2c1[nH]c1ccccc12,5,-4,-7,3,-5,2,/,/
Cc1nc(NC(=O)CSc2nnc(C3CC3)n2C)sc1C(=O)N(C)C,1,18,2,1,2,-7,/,/
CN(C)CCNc1ncnc2c1ncn2[C@H]1CN(Cc2ccc(-c3ccccc3)cc2)C[C@@H](CO)O1,/,/,3,/,/,1,/,/
O=C1NCCCN1C1OC(CO)C(O)C1O (stereo unspecified),/,22*,2,11,/,-1,6,6
Cc1cc(C)c(S(=O)(=O)NCC(=O)O)cc1C,-7,20*,4,4,1,1,5,4
O=C(O)c1cccc(NC2=C(Cl)C(=O)c3ccccc3C2=O)c1,/,22*,0,9,6,0,1,0
CCOC(=O)N1CCC(Nc2c(NCCCN(C)Cc3ccccc3)c(=O)c2=O)CC1,0,20*,0,10,-3,1,0,2
COc1ccc(OC)c(NC(=O)C2CCN(c3nc(C)cc(C)n3)CC2)c1,5,5,-7,9,-5,6,/,/
COc1cccc(C(NC(C)=O)c2nc(-c3ccc(N(C)C)cc3)cs2)c1 (stereo unspecified),/,/,-2,/,/,1,/,/
Cn1nc(C(F)(F)F)c(C(=O)Nc2ccc(F)cc2)c1Cl,4,20*,3,-1,2,-10,-2,2
CCCN(CCC)S(=O)(=O)c1nc2nc(C)cc(C)n2n1,6,-2,-4,-3,2,-11,/,/
CCNC(=S)NNc1nc(N2CCOCC2)nc(N2CCOCC2)n1,5,19*,-3,-10,1,2,1,1
COc1ccc(NC(=O)COC(=O)c2cc(C)oc2C)cc1OC,-1,-6,3,-3,1,-4,/,/
COC(=O)CN1C(=S)N(C)C(=O)C1CC(=O)Nc1ccccc1 (stereo unspecified),-1,21*,-4,-13,9,-6,-1,-1
CCCCn1c(SCC(=O)N2CCC(C)CC2)nc2ccsc2c1=O,2,-2,-1,11,-3,-5,/,/
Cc1ccc(C(=O)Nc2ccc(NC(=O)c3ccco3)c(C)c2)cc1,-4,8,-3,2,1,6,/,/
COc1ccc(NC(=O)COc2ccccc2C(N)=O)cc1S(=O)(=O)N1CCCCC1,/,-4,0,-5,/,-1,/,/
C#CCOCCOCCOCCNc1nc(N2CCN(C(=O)CCCCCCCCCCNC(=O)[C@H](CO)n3cc(CCCSC)nn3)CC2)nc(N2CCN(C(=O)CCCCCCCCCCNC(=O)[C@H](CCCCN)n3cc(C[C@@H](C)CC)nn3)CC2)n1,-2,/,/,/,/,/,/,/
CC(=O)c1ccc(OCC(=O)Nc2nnc(C3CC3)s2)cc1,/,20*,-1,0,/,-8,5,2
COCCN(C(=O)COC(=O)/C=C/c1cccs1)c1c(N)n(Cc2ccccc2)c(=O)[nH]c1=O,3,23*,3,6,2,-3,2,2
Cc1nn(CC(=O)OCC(=O)Nc2ccccc2[N+](=O)[O-])c(C)c1[N+](=O)[O-],0,19*,2,4,-1,2,-1,3
